Shown are actives, neighbours in structure and some others; about 3.4% of the full set was active somewhere.
MITF inh – MITF inhibitors, primary screen, biochemical, AlphaScreen, human | Microphthalmia-associated transcription factor (Homo sapiens), O75030 | AlphaScreen MITF homodimerization, bead proximity signal | inhibition, % at 2.6 µM | actives 0.91% (n = 650,000); in the data active = inhibition above about 50%;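 note: 0% = vehicle wells with protein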
Target sequence (O75030 whole entry, looked up): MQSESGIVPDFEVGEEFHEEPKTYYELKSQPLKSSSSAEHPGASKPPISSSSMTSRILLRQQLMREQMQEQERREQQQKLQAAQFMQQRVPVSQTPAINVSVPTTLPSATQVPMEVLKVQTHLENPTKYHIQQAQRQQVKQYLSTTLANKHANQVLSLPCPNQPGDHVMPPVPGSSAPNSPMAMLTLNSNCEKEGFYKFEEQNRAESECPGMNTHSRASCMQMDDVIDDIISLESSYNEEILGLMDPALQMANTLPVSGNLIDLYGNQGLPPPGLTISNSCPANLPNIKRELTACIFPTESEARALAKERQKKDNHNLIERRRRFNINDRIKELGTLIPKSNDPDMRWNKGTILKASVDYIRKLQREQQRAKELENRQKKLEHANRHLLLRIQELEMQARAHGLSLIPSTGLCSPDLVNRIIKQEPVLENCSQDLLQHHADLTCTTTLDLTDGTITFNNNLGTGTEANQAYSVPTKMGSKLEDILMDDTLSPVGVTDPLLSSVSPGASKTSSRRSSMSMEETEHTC
FBW7 activator – FBW7 E3 ligase activators, primary screen, biochemical, AlphaScreen, human | F-box/WD repeat-containing protein 7 (Homo sapiens), Q969H0 | AlphaScreen FBW7–phospho-cyclin E peptide binding, activator screen | normalized activity (activation), % at 26.1 µM | actives 0.13% (n = 650,000) | AID 1259310, 2017; in the data active = normalized activity above about 1.9%;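 note: purified mutant Fbw7 with reduced substrate affinity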
GPR151 ag – activators of human GPR151, primary screen, cell-based, PathHunter beta-arrestin, luminescence; PathHunter beta-arrestin GPR151 cells; G-protein coupled receptor 151 (Homo sapiens), Q8TDV0; activation, % at 11.2 µM; actives 1% (n = 650,000); in the data active = activation above about 4.9%;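 note: 0% = median of compound wells and 100% = cells with positive control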
TEAD-YAP block – TEAD-YAP interaction inhibition, primary screen, TEAD-YAP interaction inhibitor project, luminescence, HEK-TIYL cells | actives 1.4% (n = 640,000) | inhibition, % at 9.12 µM | AID 1259422, 2018 | TEAD-Gal4/YAP UAS-luciferase luminescence; in the data active = inhibition above about 32%;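 note: 0% = median of test compound wells and 100% = reference inhibitor wells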
MITF confirm – MITF inhibitors, retest of hits, confirmation, biochemical, AlphaScreen, triplicate; inhibition, % at 2.6 µM; AID 1259372, 2018; actives 16% (n = 4,700); AlphaScreen MITF homodimerization, biotin/His-MITF beads; shares compounds with MITF inh;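 active = inhibition above a cutoff derived from the DMSO control wells, cut at about 28% in these data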;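 note: 0% = MITF dimer wells with DMSO only; inhibitors lower the bead chemiluminescence by keeping MITF from dimerizing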
AlphaScreen intf2 – AlphaScreen optical interference compounds, counter-screen for MITF inhibitor project, biochemical, triplicate. shares compounds with MITF inh. LysRS AlphaScreen counterscreen, signal interference. inhibition, % at 2.6 µM. actives 7.6% (n = 4,700);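 active = inhibition above a cutoff derived from the DMSO control wells, cut at about 30% in these data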
* marks the source's active call; other numbers are inactive results; . = no result shown.

SMILES | MITF inh | FBW7 activator | GPR151 ag | TEAD-YAP block | MITF confirm | AlphaScreen intf2
COc1ccc(CCNCc2ccc(OC)c(OC)c2)cc1 | 51* | 0 | -1 | 6 | -1 | -6
COc1ccc(-n2c(/C=C/c3ccccc3)nc3ccccc3c2=O)cc1 | -3 | 0 | 1 | 7 | . | .
COc1cccc(CN2CCN(Cc3cccc(Br)c3)CC2)c1 | 63* | 0 | -1 | 2 | 13 | 16
CCC(CC)N1CCN(Cc2ccc(OC)c(OC)c2)CC1 | 69* | 0 | 1 | 0 | 12 | -1
CC(=O)c1ccc(N2Cc3ccccc3CC2=N)cc1 | 8 | 0 | 1 | -10 | . | .
CCOc1cc(CN2CCN(CC)CC2)ccc1O | 57* | 0 | -1 | 11 | 12 | -1
CCOc1cccc(CN2CCN(c3ccccc3)CC2)c1O | 24 | 0 | 1 | 0 | . | .
COc1ccc(CN2CCN(Cc3cccc(C)c3)CC2)cc1Br | 70* | 0 | -1 | 0 | 21 | 8
O=c1cccc2n1CC1CC2CN(Cc2ccccc2)C1 (stereo unspecified) | -10 | 0 | 0 | -9 | . | .
COc1ccccc1CN1CCN(Cc2ccccc2OC)CC1 | 75* | 0 | -1 | -8 | 3 | 3
O=C(c1ccccc1)c1cc(Br)ccc1NC(=O)c1c(O)c2ccccc2[nH]c1=O | -1 | 0 | 0 | 3 | . | .
Cc1ccccc1CN1CCN(Cc2ccc([N+](=O)[O-])cc2)CC1 | 63* | 0 | 0 | 1 | 0 | 2
CCN(CC)c1ccc(N=Cc2c(O)[nH]c(=O)[nH]c2=O)cc1 | 66* | 0 | -1 | 15 | . | .
Fc1cccc(CN2CCN(c3ccccc3F)CC2)c1 | 16 | 0 | 0 | -1 | . | .
C=CCN1C(=O)/C(=C\c2ccc(C)o2)C(=O)NC1=S | 4 | 0 | -1 | -6 | . | .
COc1cc(CN2CCN(C(C)C)CC2)cc(OC)c1OC | 82* | 0 | -1 | 5 | 3 | 18
CC(=O)[C@H]1CCC2C3CC[C@H]4C[C@H](O)CC[C@]4(C)C3CC[C@@]21C (stereo partly specified) | -9 | 0 | 4 | -6 | . | .
COc1ccccc1CN1CCN(Cc2ccccc2Br)CC1 | 71* | 0 | -2 | -16 | 2 | 6
O=C(c1ccncc1)N1CCN(C2C3CC4CC(C3)CC2C4)CC1 (stereo unspecified) | 76* | 0 | 1 | 11 | -3 | -3
COc1ccc2ccccc2c1CN1CCN(C(=O)Cc2ccccc2)CC1 | 55* | 0 | -1 | 3 | -12 | -5
Clc1ccc(CN2CCN(Cc3ccccc3Cl)CC2)cc1 | 78* | 0 | 0 | -16 | -6 | -3
Brc1cccc(CN2CCN(Cc3cccc(Br)c3)CC2)c1 | 77* | 1 | 0 | 2 | -3 | 10
COc1ccc(CN2CCN(C(=O)Cc3ccccc3)CC2)cc1Br | 53* | 0 | 0 | 8 | 15 | 22
COc1ccccc1OCC#CCN1CCCC(C)C1 (stereo unspecified) | 58* | 0 | -2 | 7 | 4 | 10
COc1cccc(CN2CCN(Cc3cccc(C)c3)CC2)c1 | 74* | 0 | 0 | -5 | 3 | 1
SMILES | MITF inh | FBW7 activator | GPR151 ag | TEAD-YAP block | MITF confirm | AlphaScreen intf2
CN1C(=O)C(=Cc2ccc(F)cc2)C(=O)N(C)C1=O | 12 | 0 | 1 | -4 | . | .
S=P(N/N=C1\CN2CCC1CC2)(c1ccccc1)c1ccccc1 | -5 | 0 | -2 | -1 | . | .
CCCCC[C@H]1C(=O)O[C@H](C)[C@H](NC(=O)c2cccc(NC=O)c2O)C(=O)O[C@@H](C)[C@@H]1OC(=O)CC(C)C | -3 | 0 | 2 | 52* | . | .
CC(C)CC1C(=O)NC(=S)NC1=O | -2 | 0 | -1 | -5 | . | .
CCOc1cc(CN2CCN(C(C)C)CC2)ccc1OC | 55* | 0 | 0 | 10 | 9 | 11
CN1CCN(c2nc3ccc([N+](=O)[O-])cc3s2)CC1 | 9 | 0 | -1 | -60 | . | .
CCC(CC)N1CCN(Cc2ccc(OC)cc2)CC1 | 54* | 0 | 0 | 0 | -6 | -8
CC1=C(C(=O)OC(C)(C)C)C2(C(=O)Nc3ccccc32)C(C(=O)OC(C)(C)C)=C(N)O1 (stereo unspecified) | -8 | 0 | -1 | 5 | . | .
CCOC(=O)C1C2NC(=S)N(c3cccc(C)c3)C1(C)Oc1ccc(OC)cc12 (stereo unspecified) | 59* | -1 | 0 | 4 | 50* | 35*
CN(C)c1ccc(/C=C2/C(=O)NC(=S)N(c3ccccc3F)C2=O)cc1 | 10 | 0 | 1 | 4 | . | .
OCCN1CCN(Cc2ccc(Cl)cc2)CC1 | 67* | 0 | 0 | 4 | -1 | 5
COc1ccc(CN2CCN(Cc3ccc(C)cc3)CC2)cc1Br | 53* | 0 | 1 | -3 | 15 | 21
CSc1ccc2nc(NC(=O)c3ccn(C(C)C)n3)sc2c1 | -7 | 0 | 4 | -27 | . | .
CCc1ccc(CN2CCN(Cc3cccc(F)c3)CC2)cc1 | 75* | 0 | -1 | -12 | 5 | 3
CCc1nn2c(=O)cc(N3CCNCC3)nc2s1 | 12 | 1 | -1 | 0 | . | .
Cc1cccc(CN2CCN(Cc3ccccc3[N+](=O)[O-])CC2)c1 | 64* | 0 | 4 | -4 | 13 | -2
COc1ccccc1C1=NCC(=O)N(CC(=O)N2CCCCC2)c2sccc21 | -2 | 0 | 0 | 13 | . | .
CCOc1ccccc1CN1CCN(C(C)C)C(CCO)C1 (stereo unspecified) | 5 | 0 | -2 | 5 | . | .
CC(=O)O[C@H]1CC[C@]2(C=O)C3CC[C@]4(C)[C@@H](C5=CC(=O)OC5)CC[C@]4(O)[C@@H]3CC[C@]2(O)C1 (stereo partly specified) | 5 | 0 | 0 | 102* | . | .
COc1ccccc1CN1CCN(Cc2cccc(C)c2)CC1 | 69* | 0 | -2 | -7 | 8 | 9
COc1cccc(N2CCN(Cc3cccc([N+](=O)[O-])c3)CC2)c1 | 51* | 0 | 1 | -10 | 4 | 4
CCOc1ccc(CN2CCN(Cc3ccccc3C)CC2)cc1 | 64* | 0 | 0 | 4 | 9 | 5
Cc1ccc(OCC(=O)N2CCN(CCCc3ccccc3)CC2)cc1 | 43 | 0 | 1 | 4 | . | .
C[C@]12CCC(=O)C=C1CC[C@@H]1[C@@H]2CC[C@]2(C)C(=O)CC[C@@H]12 | 2 | 1 | -1 | -6 | . | .
CCC(C)N1CCN(Cc2ccc(OC)c(OC)c2OC)CC1 (stereo unspecified) | 69* | 0 | 0 | 4 | -1 | -7
CCC(C)C1C(C#N)=C(N)Oc2c1c(=O)oc1ccccc21 (stereo unspecified) | 14 | 0 | -1 | 8 | . | .
CC(=O)c1ccc(N2CCN(Cc3ccc(F)cc3)CC2)cc1 | 30 | 0 | 0 | -11 | . | .
COc1ccc(-n2c(O)c(C=NC3CN4CCC3CC4)c3ccccc3c2=O)cc1OC (stereo unspecified) | 0 | 0 | 1 | 1 | . | .
